{
  "source": "the supplement of paper PMC3414501",
  "note": "Counter-ions that a name gives are not always drawn. Values without a mark were called inactive.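 How the source made its calls: active = HIS4 sensitivity z-score above 5 vs DMSO controls; inactive = score 5 or below.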",
  "data": [
    {"test_system": "S. cerevisiae NKY1551 his4x/his4B, sporulating", "assay": "HIS4 meiotic recombination assay sensitivity score (z-score vs DMSO controls); higher = stronger inhibition of sporulation/recombination, active = hit call of the paper", "experimental": "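NIH Clinical Collection compounds were added 1:100 from stock (about 100 µM final) to S. cerevisiae. Growth: average doubling time (AvgG) over 24 h of BY4741 (wild-type) or AD1-9 (drug-efflux-pump deficient) in rich media. HIS4: the his4x/his4B heteroallelic recombination reporter strain (SK1) was sporulated 5 h with compound at 30°C, then colony density was read on -his plates after 48 h. Sensitivity score = (compound − mean of 8 DMSO controls)/SD of DMSO controls. Hit cutoffs are >2 for growth and >5 for sporulation.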", "values": [
      {"smiles": "C[C@]12CC[C@@H]3c4ccc(OS(=O)(=O)O)cc4CC[C@H]3[C@@H]1CCC2=O", "note": "(stock concentration (mM, diluted 1:100): 10)", "HIS4 meiotic recombination assay sensitivity score": 1.4},
      {"smiles": "CCC1=C[C@H]2CN(C1)Cc1c([nH]c3ccccc13)[C@@](C(=O)OC)(c1cc3c(cc1OC)N(C)[C@H]1[C@@](O)(C(=O)OC)[C@H](OC(C)=O)[C@]4(CC)C=CCN5CC[C@]31[C@@H]54)C2", "note": "[Vinorelbine bitatrate] (stock concentration (mM, diluted 1:100): 7.2)", "HIS4 meiotic recombination assay sensitivity score": -0.36},
      {"smiles": "C#C[C@]1(O)CC[C@H]2[C@@H]3[C@H](C)CC4=C(CCC(=O)C4)[C@H]3CC[C@@]21C", "note": "[Tibolone] (stock concentration (mM, diluted 1:100): 10)", "HIS4 meiotic recombination assay sensitivity score": 1.06},
      {"smiles": "Cn1nnc2c(C(N)=O)ncn2c1=O", "note": "[Temozolomide] (stock concentration (mM, diluted 1:100): 10)", "HIS4 meiotic recombination assay sensitivity score": -0.54},
      {"smiles": "CCCCN1CCCC1CNC(=O)c1cc(C#N)c2ccccc2c1OC", "note": "(stereo not given) [Nafadotride] (stock concentration (mM, diluted 1:100): 10)", "HIS4 meiotic recombination assay sensitivity score": -0.64},
      {"smiles": "CCCCC1=NC2(CCCC2)C(=O)N1Cc1ccc(-c2ccccc2-c2nnn[nH]2)cc1", "note": "[Irbesartan] (stock concentration (mM, diluted 1:100): 10.1)", "HIS4 meiotic recombination assay sensitivity score": -0.26},
      {"smiles": "C=C1/C(=C\\C=C2/CCC[C@]3(C)[C@@H]([C@H](C)CCCC(C)(C)O)CC[C@@H]23)C[C@@H](O)C[C@@H]1O", "note": "[Calcitriol] (stock concentration (mM, diluted 1:100): 10)", "HIS4 meiotic recombination assay sensitivity score": 2.18},
      {"smiles": "CC(=O)NCCCCCCNC(C)=O", "note": "[Hexamethylene bisacetamide] (stock concentration (mM, diluted 1:100): 10)", "HIS4 meiotic recombination assay sensitivity score": -0.63},
      {"smiles": "CNCC[C@H](Oc1cccc2ccccc12)c1cccs1", "note": "[Duloxetine] (stock concentration (mM, diluted 1:100): 10)", "HIS4 meiotic recombination assay sensitivity score": -1.33},
      {"smiles": "CCOc1cc(CC(=O)N[C@@H](CC(C)C)c2ccccc2N2CCCCC2)ccc1C(=O)O", "note": "[Repaglinide] (stock concentration (mM, diluted 1:100): 10)", "HIS4 meiotic recombination assay sensitivity score": 0.84},
      {"smiles": "O=c1ncc(F)c[nH]1", "note": "[5-Fluoro-2-Pyrimidone] (stock concentration (mM, diluted 1:100): 10)", "HIS4 meiotic recombination assay sensitivity score": -0.02},
      {"smiles": "CCOC(=O)N1CCC(=C2c3ccc(Cl)cc3CCc3cccnc32)CC1", "note": "[Loratadine] (stock concentration (mM, diluted 1:100): 10)", "HIS4 meiotic recombination assay sensitivity score": -1.19},
      {"smiles": "C=CC1=C(C(=O)O)N2C(=O)[C@@H](NC(=O)/C(=N\\O)c3csc(N)n3)[C@H]2SC1", "note": "[Cefdinir] (stock concentration (mM, diluted 1:100): 10)", "HIS4 meiotic recombination assay sensitivity score": 0},
      {"smiles": "N[C@@H](C(=O)N[C@@H]1C(=O)N2C(C(=O)O)=C(Cl)CS[C@H]12)c1ccccc1", "note": "[Cefaclor] (stock concentration (mM, diluted 1:100): 10)", "HIS4 meiotic recombination assay sensitivity score": 1.51},
      {"smiles": "O=c1c(O[C@@H]2O[C@H](CO)[C@@H](O)[C@H](O)[C@H]2O)c(-c2ccc(O)c(O)c2)oc2cc(O)cc(O)c12", "note": "[Isoquercetrin] (stock concentration (mM, diluted 1:100): 10)", "HIS4 meiotic recombination assay sensitivity score": -0.48},
      {"smiles": "C[C@]12CCC(=O)C=C1CC[C@@H]1[C@@H]2CC[C@@]2(C)[C@H]1CC[C@]2(O)C(=O)CO", "note": "[Cortodoxone] (stock concentration (mM, diluted 1:100): 10)", "HIS4 meiotic recombination assay sensitivity score": 0.86},
      {"smiles": "Cc1ccc(O)c([C@H](CCN(C(C)C)C(C)C)c2ccccc2)c1", "note": "[Tolterodine tartrate] (stock concentration (mM, diluted 1:100): 6.9)", "HIS4 meiotic recombination assay sensitivity score": 4.21},
      {"smiles": "COc1ccc(CC(C)NCC(O)c2ccc(O)c(NC=O)c2)cc1", "note": "(stereo not given) [Formoterol fumarate dihydrate] (stock concentration (mM, diluted 1:100): 7)", "HIS4 meiotic recombination assay sensitivity score": -1.68},
      {"smiles": "CC[C@@]1(O)C(=O)OCc2c1cc1n(c2=O)Cc2cc3c(CN(C)C)c(O)ccc3nc2-1", "note": "[Topotecan hydrochloride] (stock concentration (mM, diluted 1:100): 9.2)", "HIS4 meiotic recombination assay sensitivity score": 0.22},
      {"smiles": "COc1cc2nc(N3CCN(C(=O)C4CCCO4)CC3)nc(N)c2cc1OC", "note": "(stereo not given) [Terazosin] (stock concentration (mM, diluted 1:100): 9.5)", "HIS4 meiotic recombination assay sensitivity score": 0.92},
      {"smiles": "CCCCCCNC(=O)n1cc(F)c(=O)[nH]c1=O", "note": "[Carmofur] (stock concentration (mM, diluted 1:100): 10.3)", "HIS4 meiotic recombination assay sensitivity score": -2.78},
      {"smiles": "O=C(c1ccc(F)cc1)C1CCN(CCn2c(=S)[nH]c3ccccc3c2=O)CC1", "note": "[Altanserin] (stock concentration (mM, diluted 1:100): 10)", "HIS4 meiotic recombination assay sensitivity score": -0.6},
      {"smiles": "CC(C)(C)C(O)/C=C/c1ccc2c(c1)OCO2", "note": "(stereo not given) [Stiripentol] (stock concentration (mM, diluted 1:100): 10)", "HIS4 meiotic recombination assay sensitivity score": 1.81},
      {"smiles": "CN(C/C=C/C#CC(C)(C)C)Cc1cccc2ccccc12", "note": "[Terbinafine hydrochloride] (stock concentration (mM, diluted 1:100): 8.9)", "HIS4 meiotic recombination assay sensitivity score": -0.72},
      {"smiles": "O=C(O)C[C@H](O)C[C@H](O)/C=C/c1c(C2CC2)nc2ccccc2c1-c1ccc(F)cc1", "note": "[Livalo] (stock concentration (mM, diluted 1:100): 5)", "HIS4 meiotic recombination assay sensitivity score": -3.02},
      {"smiles": "CCCN[C@H]1CCc2nc(N)sc2C1", "note": "[Pramipexole] (stock concentration (mM, diluted 1:100): 10)", "HIS4 meiotic recombination assay sensitivity score": -2.92},
      {"smiles": "CC(=O)[C@H]1CC[C@H]2[C@@H]3CCC4=CC(=O)CC[C@]4(C)[C@H]3CC[C@]12C", "note": "[Progesterone] (stock concentration (mM, diluted 1:100): 10)", "HIS4 meiotic recombination assay sensitivity score": "6.09 (active)"},
      {"smiles": "NC(N)=NC(=O)c1nc(Cl)c(N)nc1N", "note": "(stock concentration (mM, diluted 1:100): 8.2)", "HIS4 meiotic recombination assay sensitivity score": 2.44},
      {"smiles": "Cc1sc(N)c(C(=O)c2cccc(C(F)(F)F)c2)c1C", "note": "(stock concentration (mM, diluted 1:100): 10)", "HIS4 meiotic recombination assay sensitivity score": 1.22},
      {"smiles": "CN(C)CCc1c[nH]c2ccc(Cn3cncn3)cc12", "note": "[Rizatriptan benzoate] (stock concentration (mM, diluted 1:100): 10)", "HIS4 meiotic recombination assay sensitivity score": -0.35},
      {"smiles": "CC(=O)O[C@@]12CO[C@@H]1C[C@H](O)[C@@]1(C)C(=O)[C@H](O)C3=C(C)[C@@H](OC(=O)[C@H](O)[C@@H](NC(=O)OC(C)(C)C)c4ccccc4)C[C@@](O)([C@@H](OC(=O)c4ccccc4)[C@H]21)C3(C)C", "note": "[Docetaxel] (stock concentration (mM, diluted 1:100): 10)", "HIS4 meiotic recombination assay sensitivity score": -1.69},
      {"smiles": "C[N+]1(C)CCC(OC(=O)C(O)(c2ccccc2)C2CCCC2)C1", "note": "(stereo not given) [Glycopyrrolate] (stock concentration (mM, diluted 1:100): 10)", "HIS4 meiotic recombination assay sensitivity score": -0.65},
      {"smiles": "C[C@H](CCC(=O)O)[C@H]1CC[C@H]2[C@@H]3C(=O)C[C@@H]4CC(=O)CC[C@]4(C)[C@H]3CC(=O)[C@]12C", "note": "[Dehydrocholic acid] (stock concentration (mM, diluted 1:100): 10)", "HIS4 meiotic recombination assay sensitivity score": -0.93},
      {"smiles": "Cc1c(C(=O)NN2CCCCC2)nn(-c2ccc(Cl)cc2Cl)c1-c1ccc(I)cc1", "note": "(stock concentration (mM, diluted 1:100): 10)", "HIS4 meiotic recombination assay sensitivity score": 1.13},
      {"smiles": "Nc1nc(Cl)nc2c1ncn2[C@@H]1O[C@H](CO)[C@@H](O)[C@H]1O", "note": "[2-Chloroadenosine] (stock concentration (mM, diluted 1:100): 10)", "HIS4 meiotic recombination assay sensitivity score": -0.54},
      {"smiles": "CC(=O)CCCCn1c(=O)c2c(ncn2C)n(C)c1=O", "note": "[Pentoxifylline] (stock concentration (mM, diluted 1:100): 10)", "HIS4 meiotic recombination assay sensitivity score": -0.42},
      {"smiles": "CN1CCN(C2=Nc3cc(F)ccc3Cc3ccccc32)CC1", "note": "[Fluperlapine] (stock concentration (mM, diluted 1:100): 10)", "HIS4 meiotic recombination assay sensitivity score": -1.76},
      {"smiles": "CN1C2CCCC1CC(NC(=O)c1nn(C)c3ccccc13)C2", "note": "(stereo not given) [Granisetron hydrochloride] (stock concentration (mM, diluted 1:100): 9)", "HIS4 meiotic recombination assay sensitivity score": 0.28},
      {"smiles": "CC(C(=O)O)c1ccc(CC2CCCC2=O)cc1", "note": "(stereo not given) [Loxoprofen sodium] (stock concentration (mM, diluted 1:100): 9.1)", "HIS4 meiotic recombination assay sensitivity score": -0.15},
      {"smiles": "Cc1cccc(CCN2CCC(C(=O)c3ccc(NS(C)(=O)=O)cc3)CC2)n1", "note": "(stock concentration (mM, diluted 1:100): 9.9)", "HIS4 meiotic recombination assay sensitivity score": -3.32}
    ]}
  ]
}
